Bioassay records from PubChem.
BJeLR viability: MLPCN primary cell-based screen for lethality selective to Ras in HRASV12 cells. BJeLR (HRASV12) viability, CellTiter-Glo ATP luminescence, 48 h. inhibition, % (concentration not given with the values). 300,000 compounds, 0.17% hits. AID 1554, 2009; in the data active = inhibition above about 50%
SARS 3CLpro inh: SARS-CoV 3CLpro protease inhibitors, primary screen, biochemical, quenched FRET | inhibition, % at 6 µM | Replicase polyprotein 1ab (Severe acute respiratory syndrome coronavirus), P0C6X7 | AID 1706, 2009 | 290,000 compounds, 0.14% hits | recombinant SARS-CoV 3CLpro, quenched FRET peptide cleavage; in the data active = inhibition above about 12%
SSB-PriA inh: inhibitors of Klebsiella pneumoniae PriA binding to SSB C-terminal tail, primary screen, biochemical, AlphaScreen | PriA–SSB C-terminal tail interaction (Klebsiella pneumoniae) | AlphaScreen SSBct-PriA binding, biotinylated peptide | inhibition, % at 33 µM | 430,000 compounds, 0.6% hits; in the data active = inhibition mostly above about 37%, no sharp cut-off; inactive = mostly below about 20%
PrPC surface inh: inhibitors of human cell surface prion protein PrPC, primary screen, cell-based, TR-FRET. Major prion protein (Homo sapiens), P04156. TR-FRET read-out. inhibition, % at 13.8 µM. 370,000 compounds, 0.43% hits; in the data active = inhibition above about 24%
PrP 5UTR inh: inhibition of PrP 5' UTR reporter expression; cell-based PrP 5' UTR mRNA reporter, plate reader; inhibition, % (test concentration not listed); 340,000 compounds, 0.35% hits; AID 488862, 2010; in the data active = inhibition above about 52%
Numbers stand for hits; - = inactive; . = no result shown; + = active, no number; ! = not active in a repeat. An excerpt weighted towards active compounds, which were near 1.2% of everything screened.

SMILES	BJeLR viability	SARS 3CLpro inh	SSB-PriA inh	PrPC surface inh	PrP 5UTR inh
CCCn1c(C)cc(C(=O)COc2ccc(C)nc2[N+](=O)[O-])c1C	-	-	-	-	-
O=S(=O)(NCCNc1ccc(-n2cccc2)nn1)c1ccccc1Cl	.	.	-	.	.
Cc1ccc(-c2nnc(NC(=O)c3cccc(Br)c3)o2)cc1C	.	.	-	.	.
COc1ccc2ccccc2c1C=NNC(=O)CC1(C)OCCCO1	.	.	-	.	.
COc1cccc2cc(C(=O)NC[C@H]3CCCN3c3ccccc3)oc12	.	.	29.0	.	.
O=C(N[C@H](Cc1ccc(Cl)cc1)C(=O)O)OCC1c2ccccc2-c2ccccc21	-	-	-	-	-
CCN1/C(=C/C(C)=C/c2sc3ccccc3[n+]2CC)Sc2ccccc21	63	-	-	-	-
Cc1ccc(NC(=O)CN2CCC(C(=O)NCc3cccs3)CC2)cc1	.	.	-	.	.
O=C(O)c1ccc(N2CCc3ccccc32)c([N+](=O)[O-])c1	-	-	-	-	-
Cc1cc(/C=C\c2ccc3cc(N(C)C)ccc3[n+]2C)c(C)n1-c1ccccc1	.	.	.	.	73
Cc1ccccc1C(=O)Nc1ccccc1C(=O)NCCCn1ccnc1	.	.	-	.	.
Oc1[nH]c2ccc(Br)cc2c1N=NC(=S)N1CCOCC1	-	-	-	-	-
COc1cc(C(=O)Nc2ccc3c(c2)nc(C)n3C)cc(OC)c1OC	-	-	-	-	-
CCN1CCN(Cc2ccc(NC(=O)c3cc(NC(=O)c4cc5cccc(OC)c5o4)cc(OC)c3)cc2C(F)(F)F)CC1	-	.	73	-	-
Cc1ccc(C)c(S(=O)(=O)N2CCN(Cc3cc4c(cc3O)OCO4)CC2)c1	.	.	41	-	-
COc1ccccc1C(=O)N1CCN(c2nccn3nc4c(c23)CCCC4)CC1	.	.	-	.	.
Cc1ccc(CCC(=O)Nc2ccc(Cl)c([N+](=O)[O-])c2)o1	.	.	48.0	.	.
COCCn1ccc2c(OCC(=O)NCc3ccccc3Cl)cccc2c1=O	.	.	-	.	.
COc1ccc(N/N=C(/N=Nc2nc(C)cc(=O)[nH]2)c2ccccc2)cc1	67	-	.	-	-
COc1cc(-c2cc(C(=O)NCC3CCCN3c3ccccc3)[nH]n2)cc(OC)c1OC (stereo not given)	.	.	59.0	.	.
O=C(/C=C\c1ccco1)Nc1cc([N+](=O)[O-])ccc1F	62.5	-	-	-	-
COc1ccc(NC(=O)Cc2csc(NC(=O)Nc3ccccc3OC)n2)cc1	.	.	.	-	.
Cc1ccc(CN2CCC(C(=O)Nc3cccc(-c4cccc(F)c4)c3)CC2)o1	-	-	-	-	-
COC(=O)c1c(NC(=O)CCCC(=O)O)sc2c1CCC2	-	-	73.1	-	-
Cc1ccccc1-n1cnc2cc(NCc3cccs3)ccc21	-	-	-	-	-
SMILES	BJeLR viability	SARS 3CLpro inh	SSB-PriA inh	PrPC surface inh	PrP 5UTR inh
O=C(c1cncc(Br)c1)N1CCc2ncncc2C1	.	.	-	.	.
Cc1ccc(Nc2nc(-c3ccccn3)cs2)cc1	.	.	109	.	.
COCC(=O)Nc1ccc(Nc2ccc(-n3cccn3)nn2)cc1	.	.	83.0	.	.
Nc1ccccc1-n1ccnc1	.	.	-	.	.
CCOc1cc2[nH]c(=O)n(Cc3ccc(C(=O)NCCOC)cc3)c(=O)c2cc1OCC	-	-	104	-	-
CCc1ccc(CN2CCC(C(=O)Nc3cccc(-c4nnc(C)s4)c3)CC2)o1	-	-	57	.	-
CN1CCN(c2ccc([N+](=O)[O-])c(N3CCCC3)c2)CC1	.	.	58	.	.
CCCCc1ccc(NC(=S)NCc2cccc(OC)c2)cc1	-	-	-	-	-
CCCc1ccc(C2C3=C(CC(C)(C)CC3=O)NC3=C2C(=O)c2ccccc23)cc1 (stereo not given)	-	-	47	-	-
CC(=O)c1cccc(NC(=O)c2onc(C)c2Cl)c1	-	-	115	-	-
CCC1CCc2c(sc3c2C(=O)NC(c2ccccn2)N3)C1 (stereo not given)	.	.	-	.	.
COc1cccc(/C=N/NC(=O)CSc2cccc3cccnc23)c1	-	-	+	-	-
O=C1C=CC2(C=C1)O[C@H](Cc1ccccc1)[C@@H](Cc1ccccc1)O2	.	.	-	89	-
CN(C)c1ccc(NC(=O)Nc2csc3ccccc23)cc1	-	-	40	-	-
COc1ccc(NC(=O)CN2CCN(c3nccn3-c3ccc(C)cc3)CC2)cc1OC	.	.	37	.	.
CS(=O)(=O)c1ccc(C(=O)Nc2nnc(Cc3cccs3)o2)cc1	.	.	64	.	.
COc1ccc(C=NN2CCN(C)CC2)cc1O	.	.	-	.	.
O=C(CCC1CCCC1)Nc1ccc(C(=O)NCc2cccnc2)cc1	88.8	-	-	-	-
COc1cccc(NS(=O)(=O)c2ccc3c(c2)CCN3C(C)=O)c1	-	-	-	-	-
O=C(Nc1cccc2ncccc12)c1ccc(Cl)cc1	-	-	47.9	-	-
O=C(Nc1nc2ccc(Cl)cc2s1)c1cnn2c1OCCC2	.	.	-	.	.
CSC1CC2CCC(C1)N2C(=O)c1ccc(C(C)(C)C)cc1 (stereo not given)	.	.	-	.	.
Cn1c(C(=O)c2ccccc2[N+](=O)[O-])nc2ccccc21	-	-	39!	-	-
COc1ccccc1N1CCN(Cc2ccc(O)c3ncccc23)CC1	-	-	73.0	-	.
O=C(Nc1nc(-c2ccccn2)cs1)c1cccc(C(=O)Nc2nc(-c3ccccn3)cs2)n1	.	.	-	.	.
SMILES	BJeLR viability	SARS 3CLpro inh	SSB-PriA inh	PrPC surface inh	PrP 5UTR inh
O=C(CSCc1ccccc1)NCc1ccccc1-c1ccsc1	.	.	-	.	.
O=C(c1ccc2c(c1)OCO2)N1CCC(c2ccsc2)CC1	.	.	-	.	.
Cc1cccc(-c2ccc(C=Nc3c(C)n(C)n(-c4ccccc4)c3=O)o2)c1	.	-	50	-	-
COc1ccc(NC(=O)C(Cl)=C(Cl)Cl)cn1	-	-	-	-	-
COc1ccc(Cc2nnc(NC(=O)c3ccc(OC)c(OC)c3)s2)cc1	-	-	-	-	-
O=C(Nc1nc(-c2ccccn2)cs1)c1cc(Cl)ccc1Cl	.	.	86	.	.
CCOC(=O)C1CCN(Cc2ccccc2C(F)(F)F)CC1	-	-	-	-	.
O=C(NCC1CCCN1c1ccccc1)c1c[nH]c2ccccc12 (stereo not given)	.	.	53	.	.
C=CCn1c(O)c(C=C2C=Nc3ccccc32)c(=O)[nH]c1=O	.	.	-	.	.
CC(C)(C)C1CCC(=NNc2ccc(S(N)(=O)=O)cc2[N+](=O)[O-])CC1 (stereo not given)	-	-	45	-	-
COc1cc(OC)cc(C(=O)N2CCN(Cc3cccc(F)c3)CC2)c1	-	-	-	-	-
CC(C)[C@H](NC(=O)c1ccc(C(C)(C)C)cc1)C(=O)NC1=NCCS1	.	.	-	.	.
COc1ccc2cc(CNCCOCCOCCNCc3ccc4cc(OC)ccc4c3)ccc2c1	.	.	-	32	-
Cc1ccccc1/C=N/Nc1nc2ccccc2[nH]1	-	-	.	-	-
O=c1c(NCc2ccccc2Cl)nccn1-c1ccc2c(c1)OCO2	.	.	37	.	.
O=C(CCCn1nc(-c2ccc(F)cc2)ccc1=O)Nc1ccccc1-c1ccccc1	.	.	-	.	.
CCOC(CNC(=O)c1ccc(N2CCc3ccccc32)c([N+](=O)[O-])c1)OCC	-	-	63.0	-	-
CCC(=O)Nc1nnc(S(=O)(=O)N2c3ccccc3CC2C)s1 (stereo not given)	-	-	100.5	-	-
Cn1ccnc1SCc1ccc(O)c2ncccc12	.	.	128	.	.
CS(=O)(=O)N1CCN(c2ccc([N+](=O)[O-])c(N3CCCC3)c2)CC1	.	.	57	.	.
